Results published in PubChem BioAssay AID1963322 (National Center for Advancing Translational Sciences (NCATS), 2024).
Inconclusive results are not listed. A call without a number means that no potency is given here. Calls of active or inactive are those of the source. Calls follow the shape of the full dose curve.

Biological target: cAMP-dependent protein kinase catalytic subunit alpha (Homo sapiens) (UniProt P17612)
Experiment: Protein Kinase A (PKA-HiBiT) SDR gain of signal screen
Conditions: PKA-HiBiT structural dynamics response (SDR), luminescence gain of signal; series mostly up to 32.9 µM
Excerpt: National Center for Advancing Translational Sciences (NCATS),
National Institute of Health (NIH), Maryland
Discovery and optimization of novel protein-binding ligands underlies many of the methods and applications of biology, drug discovery, clinical diagnostics, and environmental toxicology. Assays for detecting the interaction of, for example, a molecule with a macromolecular target also referred to here as the target of interest (TOI) is dependent on a compatible output technology. Depending on the nature and knowledge surrounding the TOI, whether a receptor, enzyme, regulatory subunit or scaffold, or a sequence-defined nucleic acid folded into a complex tertiary structure, assay strategies can vary widely.
Here we exploit ligand-biased changes in the structural dynamics of the target protein to control reporter alpha complementation allowing a non-competitive, non-functional, non-separation measure of ligand-target interaction.
Using a chemical library of >1,200 compounds enriched for scaffolds known to be associated with the inhibition of firefly luciferase (FLuc) activity (PubChem AIDs 2309) we first illustrate and compare the Structural Dynamics Response (SDR) assay vs. the standard functional FLuc enzyme assay (2). Secondly, we show the specificity and sensitivity of the SDR for the Abelson tyrosine kinase (ABL1) compared to the serine/threonine protein kinase A, using an enriched chemical library of 128 compounds selected, in part, for activity annotated with ABL1 kinase activity using the Pharos database (3).
(1) A. S. Dixon et al., NanoLuc Complementation Reporter Optimized for Accurate Measurement of Protein Interactions in Cells. ACS Chem Biol 11, 400-408 (2016).
Chemistry & Biology, 19, 1060 - 1072 (2012).
(3) K. J. Kelleher et al., Pharos 2023: an integrated resource for the understudied human proteome. Nucleic Acids Res 51, D1405-D1416 (2023).
PROTOCOL TABLE (as described by Inglese J, Shamu CE and Guy RK. 2007)
SEQUENCE No. (e.g., 1, 2, 3, etc.); […] (e.g., C. elegans, Compounds, Incubation, Read, etc.); VALUE and DESCRIPTION.
1. Reagent. Dispense 4 uL PKA-N-HiBiT enzyme per well at a final enzyme concentration of 10 nM in buffer into columns 2-48 of four replicate Greiner 1536-well white,solid bottom high base, medium plates per assay. Dispense respective buffer without enzyme at 4 uL/well in column 1 of assay plates using BioRaptr 2.
2. Compounds. Library compounds added at 23 nL/well by pin transfer. DMSO neutral control and H-89 positive control added at 25 nL/well, transfer by Mosquito dispenser.
3. Incubation. Incubate enzyme and compounds at room temperature for 30 min, protect from light.
4. Reagent. (SDR assay) Add 3 uL/well of Nano-Glo HiBiT reagent (Promega) to assay plates.
5. Incubation. (SDR assay) Incubate enzyme solution HiBiT reagent at room temperature for 10 min, protected from light.
6. Detector. (SDR assay) Luminescence measured using CCD-based camera (ViewLux) with settings as follows: Exposure, 1 sec; Gain, High; Speed, Slow; Binning, 2X.

Structure (SMILES) | Potency
O=[N+]([O-])O[C@H]1CO[C@H]2[C@@H]1OC[C@H]2O[N+](=O)[O-] | inactive
CCNC(=O)C[C@@H]1N=C(c2ccc(Cl)cc2)c2cc(OC)ccc2-n2c(C)nnc21 | inactive
O=C(NCCCNc1nc(Nc2ccc(N3CCOCC3)cc2)ncc1C1CC1)C1CCC1 | inactive
C/C(O)=C(\C#N)C(=O)Nc1cc(Br)ccc1Br | inactive
N#Cc1cn([C@@H]2O[C@H](CO)[C@H](O)[C@@H]2O)c2ncnc(N)c12 | inactive
Cc1[nH]nc2ccc(-c3cncc(OC[C@@H](N)Cc4c[nH]c5ccccc45)c3)cc12 | 197 nM (active)
